Compound activity from PubChem BioAssay.
FAS TE block = inhibitors of human fatty acid synthase thioesterase domain; recombinant FAS-TE, OMFH fluorogenic substrate, fluorescence endpoint; inhibition, % at 15 µM; 0.67% of 360,000 active; AID 602261;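 active means compounds whose normalised, plate-corrected inhibition of enzyme fluorescence in the single-dose primary screen is 50% or more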;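 further: 0% = DMSO with enzyme and 100% = substrate without enzyme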
Target sequence (P49327 whole entry, looked up, the tested form may be a part): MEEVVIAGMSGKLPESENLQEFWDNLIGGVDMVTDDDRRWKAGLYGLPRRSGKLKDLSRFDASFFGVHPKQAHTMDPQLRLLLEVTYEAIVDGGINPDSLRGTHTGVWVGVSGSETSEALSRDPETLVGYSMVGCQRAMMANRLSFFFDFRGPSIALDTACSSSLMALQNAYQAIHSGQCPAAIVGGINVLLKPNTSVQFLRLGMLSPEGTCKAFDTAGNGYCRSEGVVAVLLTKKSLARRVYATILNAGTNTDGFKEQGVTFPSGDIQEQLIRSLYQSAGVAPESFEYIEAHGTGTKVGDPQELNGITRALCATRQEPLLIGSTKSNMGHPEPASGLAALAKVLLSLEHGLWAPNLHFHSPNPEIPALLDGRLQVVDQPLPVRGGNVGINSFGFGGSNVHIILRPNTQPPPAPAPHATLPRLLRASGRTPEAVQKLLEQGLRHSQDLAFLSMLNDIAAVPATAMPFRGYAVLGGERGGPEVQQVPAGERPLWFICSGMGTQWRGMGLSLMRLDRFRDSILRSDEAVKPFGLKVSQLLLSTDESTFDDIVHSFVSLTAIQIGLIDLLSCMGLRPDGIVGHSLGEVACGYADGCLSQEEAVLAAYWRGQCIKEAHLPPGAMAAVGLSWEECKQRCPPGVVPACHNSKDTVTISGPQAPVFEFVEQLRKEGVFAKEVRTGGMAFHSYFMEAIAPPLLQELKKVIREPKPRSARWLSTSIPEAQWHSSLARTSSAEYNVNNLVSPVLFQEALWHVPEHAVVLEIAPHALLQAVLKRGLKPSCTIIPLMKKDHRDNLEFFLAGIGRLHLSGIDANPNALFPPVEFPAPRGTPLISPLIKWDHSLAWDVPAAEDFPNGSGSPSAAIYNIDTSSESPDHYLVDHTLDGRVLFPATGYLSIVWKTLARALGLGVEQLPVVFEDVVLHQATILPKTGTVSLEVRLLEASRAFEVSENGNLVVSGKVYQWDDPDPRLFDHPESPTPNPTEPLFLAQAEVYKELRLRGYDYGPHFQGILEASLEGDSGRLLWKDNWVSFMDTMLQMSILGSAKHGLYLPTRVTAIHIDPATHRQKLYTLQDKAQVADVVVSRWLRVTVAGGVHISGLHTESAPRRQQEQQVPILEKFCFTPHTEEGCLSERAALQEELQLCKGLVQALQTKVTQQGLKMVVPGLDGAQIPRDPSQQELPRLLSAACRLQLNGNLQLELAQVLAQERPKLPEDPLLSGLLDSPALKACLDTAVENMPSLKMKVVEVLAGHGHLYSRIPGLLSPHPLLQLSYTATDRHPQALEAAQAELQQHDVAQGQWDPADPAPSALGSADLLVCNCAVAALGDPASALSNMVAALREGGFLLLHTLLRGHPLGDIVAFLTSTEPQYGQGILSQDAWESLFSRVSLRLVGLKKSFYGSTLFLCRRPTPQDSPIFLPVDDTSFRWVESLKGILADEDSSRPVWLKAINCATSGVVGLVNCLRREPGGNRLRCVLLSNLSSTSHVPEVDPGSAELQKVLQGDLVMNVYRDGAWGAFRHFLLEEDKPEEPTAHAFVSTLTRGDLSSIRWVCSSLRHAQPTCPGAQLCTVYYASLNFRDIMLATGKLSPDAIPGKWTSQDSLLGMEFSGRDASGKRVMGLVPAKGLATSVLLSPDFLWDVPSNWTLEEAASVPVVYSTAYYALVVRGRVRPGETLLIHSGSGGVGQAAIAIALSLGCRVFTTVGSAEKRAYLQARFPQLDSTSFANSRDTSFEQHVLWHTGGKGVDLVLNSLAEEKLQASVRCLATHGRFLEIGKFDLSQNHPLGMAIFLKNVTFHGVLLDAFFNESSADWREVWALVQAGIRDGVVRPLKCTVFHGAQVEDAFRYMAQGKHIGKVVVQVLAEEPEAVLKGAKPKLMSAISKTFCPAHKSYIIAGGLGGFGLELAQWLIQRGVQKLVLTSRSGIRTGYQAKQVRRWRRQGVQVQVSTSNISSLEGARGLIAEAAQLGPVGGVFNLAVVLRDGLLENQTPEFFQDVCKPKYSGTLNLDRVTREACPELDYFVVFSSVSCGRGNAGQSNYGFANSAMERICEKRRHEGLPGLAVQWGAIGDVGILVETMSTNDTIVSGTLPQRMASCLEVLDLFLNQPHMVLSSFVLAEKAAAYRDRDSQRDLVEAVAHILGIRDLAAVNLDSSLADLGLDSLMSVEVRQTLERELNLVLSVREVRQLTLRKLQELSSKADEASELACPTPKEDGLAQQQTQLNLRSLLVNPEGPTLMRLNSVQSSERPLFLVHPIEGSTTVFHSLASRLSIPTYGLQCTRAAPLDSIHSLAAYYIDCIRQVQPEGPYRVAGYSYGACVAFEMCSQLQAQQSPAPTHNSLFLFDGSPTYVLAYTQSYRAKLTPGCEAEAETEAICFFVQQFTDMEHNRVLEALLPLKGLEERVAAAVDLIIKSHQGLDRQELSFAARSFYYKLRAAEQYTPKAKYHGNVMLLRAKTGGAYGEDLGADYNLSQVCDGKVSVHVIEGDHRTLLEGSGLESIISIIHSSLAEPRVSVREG
CRFR2-BP antag = CRF-BP/CRF-R2 complex antagonism | HEK293 CRF-R2/CRF-BP, CRF-induced calcium fluorescence | inhibition, % at 11.8 µM | 0.59% of 350,000 active | AID 588475;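 active means inhibition of the ligand-induced calcium signal above about 50% at the single tested concentration, limit read from the data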
PfGluPho inh = PfG6PD (Plasmodium falciparum) enzyme inhibition. 0.78% of 350,000 active. PfGluPho enzyme, NADPH resazurin-diaphorase fluorescence. inhibition, % at 20 µM;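 active means inhibition reaching at least a set limit at 20 µM in the primary screen, cut at about 59% in these data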;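 further: 0% = DMSO wells with substrate and 100% = DMSO wells lacking glucose-6-phosphate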
CRFR2-BP ag = CRF-BP/CRF-R2 complex agonism | HEK293 CRF-R2/CRF-BP, calcium dye fluorescence (FLIPR); percent of saturating CRF peptide response | activation, % at 13.2 µM | 0.46% of 350,000 active;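 active means activation of at least 50%, plus an integration ratio under a set limit after plate pattern correction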;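 further: plate controls were neutral control wells without compound for no effect and CRF at EC100 for full effect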
Cardio protect = protects H9c2 cardiomyocytes from peroxide injury; H2O2 injury protection, ATPLite, 2 h; protection from H2O2 cell death, % at 20 µM; 0.63% of 360,000 active;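 active means compounds giving at least 50% protection of heart cells from peroxide-induced death in the single-dose screen, raw or plate-pattern-corrected value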;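 further: 0% = DMSO wells with peroxide and 100% = DMSO wells without peroxide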
aDG glyco up = increases alpha dystroglycan glycosylation | Pro5-aDG cells, alpha-DG glycosylation AlphaScreen (IIH6); 0% Pro5, 100% B10-LARGE cell signal | activation, % at 10 µM | 0.22% of 360,000 active | AID 624168;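 active means activation of at least 8% versus controls, or a plate z-score of at least 8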;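 further: Pro5 are CHO cells carrying HIG-tagged alpha-DG that lacks glycosylation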
PfG6PD confirm = confirmation of Plasmodium falciparum G6PD inhibitors. shares compounds with PfGluPho inh. 34% of 2,400 active. inhibition, % at 20 µM. recombinant PfGluPho, NADPH-diaphorase-resazurin fluorescence;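 active means inhibition of at least 50% at 20 µM in any single replicate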;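 further: 0% = DMSO with substrate and 100% = DMSO lacking glucose-6-phosphate substrate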
Diaphorase 10uM = inhibits diaphorase or oxidizes, flagging false PfG6PD hits; shares compounds with PfGluPho inh; diaphorase-coupled resazurin reduction, fluorescence, NADPH 10 uM; inhibition, % at 20 µM; 39% of 820 active;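 active means average inhibition reaching 50% or more with the compound at 20 µM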;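 further: resorufin red fluorescence formed as diaphorase reduces resazurin using NADPH; 0% = DMSO with enzyme and 100% = DMSO without enzyme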
Diaphorase 30uM = diaphorase inhibition or oxidation at 30 uM NADPH | shares compounds with PfGluPho inh | Diaphorase/resazurin coupled assay, resorufin fluorescence | inhibition, % at 20 µM | 29% of 820 active | AID 504863;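 active means inhibition averaging 50% or more, tested at 20 µM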;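 further: 0% = DMSO with enzyme and 100% = DMSO wells lacking diaphorase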
* = called active by the depositor; . = no result shown; ! = not confirmed by another sample. The list is not random: actives were taken first. Their share in the collection is about 3.2%.

SMILES | FAS TE block | CRFR2-BP antag | PfGluPho inh | CRFR2-BP ag | Cardio protect | aDG glyco up | PfG6PD confirm | others
CCN1C(=O)[C@H]2[C@@H](c3ccc(C)cc3)N3C(=O)N(c4ccc(OC)cc4)C(=O)[C@@]3(Cc3ccccc3)[C@H]2C1=O | -5 | -3 | -11 | -1 | 5 | 0 | .
Cc1nn(C(=O)CNS(=O)(=O)c2ccccc2)c(C)c1Sc1ccc(Cl)cc1 | 13 | 4 | 80* | 1 | -21 | 0 | 20
CC(=O)Nc1ccc(NC(=O)C(C)OC(=O)C2CCN(S(=O)(=O)c3cccs3)CC2)cc1 (stereo unspecified) | -2 | -7 | -4 | 1 | 7 | 0 | .
O=C1c2c(O)ccc(O)c2C(=O)c2c(NCCNCCO)ccc(NCCNCCO)c21 | -1 | 22 | 62*! | 0 | -10 | -1 | 11
CCOc1ccc(NC(=O)Nc2cc(C(=O)O)ccc2N2CC3CC(C2)c2cccc(=O)n2C3)cc1 (stereo unspecified) | -5 | -4 | 11 | -1 | 2 | 0 | .
O=C(Nc1ccccc1SC(=O)c1ccccc1)c1ccccc1 | -2 | -18 | 64* | 10 | -10 | 0 | 21
CC1(OC(=O)C2CCCC2)C(=O)C=C2C=C(c3ccsc3)N(Cc3ccc4c(c3)OCO4)C=C2C1=O (stereo unspecified) | 4 | 13 | 61* | -1 | -4 | 1 | 53* | Diaphorase 10uM=8;Diaphorase 30uM=3
CC(C)(C)OC(=O)NCc1ccc(NC(=O)c2nc[nH]c2C(=O)Nc2cc(Br)ccc2F)cc1 | -1 | . | . | . | 4 | 0 | .
CC1CCN(CCCNC(=O)C2CCN(S(=O)(=O)N3CCC4(CC3)OCCO4)CC2)CC1 | -4 | -2 | 4 | 7 | -1 | 0 | .
O=C(c1ccccc1)c1c[nH]c(C(=O)NNc2ccccc2)c1 | 0 | 1 | 69* | 0 | -18 | 4 | 14
COCCn1c(SCC(=O)N2CCOCC2)nnc1-c1ccncc1 | -5 | 10 | -9 | 0 | 2 | 0 | .
CC(C)(C)c1cc(C(=O)Nc2cccnc2)cc(C(=O)Nc2cccnc2)c1 | -1 | 6 | 8 | 2 | 20 | 0 | .
O=c1c2ccccc2sn1-c1ccc(Cl)cc1 | -17 | 28 | 126* | 25 | -30 | 1 | 106* | Diaphorase 10uM=-5;Diaphorase 30uM=16
CCc1ccccc1N1CSC2=C(C#N)C(c3ccccc3F)CC(=O)N2C1 (stereo unspecified) | -2 | -17 | 74* | 11 | -2 | 0 | 51* | Diaphorase 10uM=-17;Diaphorase 30uM=-13
COCCn1cnc2c(c1=O)c1nc3ccccc3nc1n2/N=C/c1ccco1 | -3 | 14 | 1 | -8 | 26 | 0 | .
CS(=O)(=O)Nc1ccccc1-c1cccc2nccn12 | -13 | . | . | . | 9 | 0 | .
O=c1c(O)c(-c2ccccc2)oc2ccccc12 | -1 | -8 | -26 | 24 | 17 | 0 | .
CCOC(=O)c1nnn(-c2nc(N3CCCC3)nc(N3CCCC3)n2)c1-c1ccccc1 | 17 | 3 | -7 | -3 | 7 | 0 | .
CCOc1ccc2c(c1)n([O-])c1c([n+]2=O)CCCC1 | -7 | -28 | 99* | 1 | -1 | 0 | 4
CC1=CC(C)(C)Nc2ccc(OC(=O)CN3C(=O)c4ccccc4C3=O)cc21 | 19 | -2 | 75* | 0 | -19 | 0 | 35
Cc1cc2[nH]c3c4ccccc4nc(C)c3c2cc1C | 24 | -17 | 75* | 0 | -22 | 0 | 8
C=CCOC(=O)C1=C(C)N=c2s/c(=C3\C(=O)N(CC(=O)O)c4ccccc43)c(=O)n2C1c1ccc(OC)cc1 (stereo unspecified) | 8 | 19 | 60* | 1 | 2 | 0 | -7
CCOc1cc(/C=N/O)ccc1OCc1ccc(C)cc1 | -4 | -3 | 66* | -11 | -1 | 0 | 42
N#CC1=C2SCN(Cc3ccccc3)CN2C(=O)CC1c1cccs1 (stereo unspecified) | -7 | 3 | 71* | -2 | 16 | 0 | 7
CN(CC(=O)Nc1ccccc1Cl)C(=O)COC(=O)c1cc([N+](=O)[O-])ccc1N1CCOCC1 | 42 | 1 | 4 | -3 | 0 | 0 | .
SMILES | FAS TE block | CRFR2-BP antag | PfGluPho inh | CRFR2-BP ag | Cardio protect | aDG glyco up | PfG6PD confirm | others
CSc1cccc(N2C(=O)C3CCCN3C2=S)c1 (stereo unspecified) | -7 | 7 | -16 | -1 | -3 | 0 | .
CN(/N=C/c1cc(Cl)cc(Cl)c1O)c1c(Cl)cccc1[N+](=O)[O-] | 41 | -8 | 22 | 0 | -4 | 0 | .
Cc1nn(C(=O)c2cccnc2)c(C)c1Sc1ccccc1 | 0 | -8 | 54 | 0 | 1 | 0 | .
CSc1cccc(CN2CCCC(CNC(=O)c3ccco3)C2)c1 (stereo unspecified) | -6 | -3 | 9 | -1 | -2 | 0 | .
O=S(=O)(Nc1ccccc1N1CCCCC1)c1ccc(F)cc1 | 22 | 5 | 69* | -2 | -6 | 0 | 7
COc1ccccc1-n1c(=O)oc2ccc(Cl)cc2c1=O | -1 | 6 | 61* | 0 | -33 | 0 | 27
CC(=O)N1CCN(c2ccc(NCc3cccc4ccccc34)cc2)CC1 | 2 | 15 | 63* | 0 | -3 | 0 | 24
S=c1[nH]c(-c2ccc(Cl)cc2)cs1 | 4 | -4 | 62* | -1 | -7 | 0 | 3
CN1CCc2c(sc(NC(=O)c3ccc(S(=O)(=O)N4CCOCC4)cc3)c2C(N)=O)C1 | -16 | -6 | 9 | 11 | 6 | 1 | .
CN(Cc1ccccc1)C(=O)c1oc(=O)c2ccccc2c1-c1ccccc1 | 39 | -18 | 21 | -1 | -8 | 0 | .
COc1ccc(-n2ncc3c2CC(C)(C)CC3NC(=O)c2ccnn2C)cc1 (stereo unspecified) | 0 | -1 | 6 | 2 | -6 | 0 | .
COc1ccc2c(c1)C1(C)CC(C)(C)N2C(=O)N1c1ccccc1 (stereo unspecified) | -5 | -18 | 73* | -3 | -11 | 1 | 47
CCOc1cc(C2CC(=O)NC(SCC)=C2C#N)ccc1O (stereo unspecified) | -8 | -1 | 2 | 0 | -12 | 0 | .
CN=c1scc(-c2c[nH]c3ccccc23)n1C | -1 | -69 | 14 | 17 | 1 | 0 | .
O=S(=O)(c1ccccc1)N1CCN=C1SCc1c(F)cccc1Cl | 30 | -2 | 106* | -2 | -5 | 0 | 32
CCN(CC)CCN(C(=O)CCS(=O)(=O)c1ccccc1)c1nc2c(C)cc(C)cc2s1 | 1 | -13 | 5 | 1 | -2 | 1 | .
CC(=O)c1ccc2c3c(cccc13)C(=O)N(c1c(C)nn(C)c1C)C2=O | -5 | -2 | 1 | 2 | 1 | 0 | .
CC(=O)Nc1ccc(NC(=O)CCSCCc2ccccn2)cc1 | -9 | -9 | -2 | 1 | 2 | 0 | .
CCOc1cc(C2CC(=O)N3CN(C4CCCCC4)CSC3=C2C#N)ccc1O (stereo unspecified) | -7 | -24 | 76* | 9 | 4 | 1 | 44
